Laboratory results from PubChem BioAssay AID1117361 (Southern Research Institute, 2015).
Among all 3,600 compounds or so, about 900 (25%) were called active. How the calls were made is not given here. A selection follows. Measured potencies and affinities stand elsewhere.

Each compound was assayed against Protein Tat (Human immunodeficiency virus type 1 group M subtype B (isolate HXB2)) (UniProt P04608) (assay: HIV-1 Tat–TAR interaction blockers – biochemical, fluorescence polarization, FAM-labeled TAR RNA, counter-screen for Vif-APOBEC3G degradation inhibitor project, dose response (AID 1117361)). Settings: Tat-TAR RNA binding; series mostly up to 100 µM.

Structure (SMILES) | outcome
C/C(=N\OC(=O)c1ccc(F)cc1)c1sc(-c2ccccc2)nc1C | inactive
CC1CCc2cc(F)ccc2N1C(=O)C1(C)CC1(Cl)Cl (configuration not stated) | inactive
C/C(=N\O)C(=O)NCc1ccccn1 | inactive
O=C(NCc1ccccn1)c1ccc(Cn2cc(Br)cn2)o1 | inactive
O=C(NC1=CC(=O)c2ccccc2C1=O)c1ccccc1 | inactive
Cc1ccc(NC(=O)CNC(=O)COc2ccccc2)nc1 | inactive
COc1ccc2cc(C(=O)N3CCOCC3)sc(=O)c2c1OC | inactive
COc1ccc(/C=C/C(=O)NC(=S)Nc2ccccn2)cc1 | inactive
COc1ccc(/C=C(/NC(C)=O)C(=O)O)cc1 | inactive
COc1ccccc1/C=C/C=C1N=C(/C=C/c2ccc(Cl)cc2)OC/1=O | inactive
COc1ccc(OC)c(/C(O)=C/C(=O)C(=O)Nc2ccccc2OC)c1 | inactive
CN1C(=O)CC(N2CCN(C(=O)c3ccccc3)CC2)C1=O (configuration not stated) | inactive
Cc1cc(-n2ccnc2)n2c(nc3ccccc32)c1C#N | inactive
COc1cc(-n2cnnn2)ccc1S(=O)(=O)N1CCOCC1 | inactive
CCCn1c(=O)c(-c2ccccc2)c(O)c2ccccc21 | inactive
O=C1c2ccccc2S(=O)(=O)N1CC(O)COc1ccc(Br)cc1 (configuration not stated) | inactive
CCOC(=O)C1C(c2ccc(O)c(OCC)c2)NC(=S)NC1(O)C(F)(F)F (configuration not stated) | inactive
CS(=O)(=O)c1ccc(Cl)c(NC(=O)COC(=O)COc2ccc3c(c2)CCC3)c1 | inactive
COc1ccc(CNC(=O)CN(CC2CCCO2)C(=O)CNS(=O)(=O)c2ccc(C)cc2)cc1 (configuration not stated) | inactive
COc1cccc(CNC(=O)Cn2c(=O)oc3ccccc32)c1OC | inactive
COc1ccc(OC)c(/C(O)=C/C(=O)C(=O)Nc2cc(C)ccc2OC)c1 | inactive
COc1ccc(OC)c(NC(=O)c2[nH]c(C)c(C(C)=O)c2C)c1 | inactive
COc1ccc(CC(=O)OCc2cc3ccc(C)cc3[nH]c2=O)cc1 | inactive

Structure (SMILES) | outcome
N=c1sccn1CC(=O)Nc1ccc2c(c1)CCC2 | inactive
COc1ccc(OC)c(C2C(C(=O)c3cc4ccccc4o3)=C(O)C(=O)N2c2cc(C)on2)c1 (configuration not stated) | inactive
CCC(C)NC(=S)NNC(=O)c1ccc(C(C)(C)C)cc1 (configuration not stated) | inactive
Cc1cc2c(=Cc3ccc(N(C)C)cc3)c3ccccc3n2[n+]1C | inactive
Oc1cccc(/C=N/NC(=S)NCCN2CCOCC2)c1O | inactive
COc1cccc(C=Nc2cc(C(C)C)c(O)cc2C)c1O | inactive
COc1cccc(CC(NC(C)=O)C(=O)NC2CCN(S(=O)(=O)c3ccc4ccccc4c3)CC2)c1 (configuration not stated) | inactive
COc1ccccc1N1CCN(CC(O)COCCOc2ccc(Br)cc2)CC1 (configuration not stated) | inactive
CC(=O)Nc1ccc(C(=O)Nc2cccc(-c3cnc4ccccc4n3)c2)cc1 | inactive
CC(=O)Nc1ccc(N/C=C/C(=O)C(C)(C)C)cc1 | inactive
Cc1ccc(NC(=O)c2ccc(Cl)c(N3C(=O)C=CC3=O)c2)cc1 | inactive
Cc1cc(C)c(C)c(OCCCOc2cccc3cccnc23)c1 | inactive
Cc1nnc(SCC(=O)N2CCN(c3ccccc3)CC2)n1C1CC1 | inactive
COc1ccc(/C=N/NC(=O)c2ccc3ccccc3c2)cc1OS(=O)(=O)c1ccc(NC(C)=O)cc1 | inactive
COC(=O)c1sccc1NC(=O)c1cc(-c2ccc(C)cc2C)nc2ccccc12 | inactive
Cc1ccc(C(=O)N/C(=C/c2cccnc2)C(=O)NCc2ccco2)cc1 | inactive
O=C(CNC(=O)/C(=C\c1ccccc1)NC(=O)c1ccc(Br)cc1)OCc1ccccc1 | inactive
O=C(NCC1CCCO1)c1ccc(CS(=O)(=O)Cc2ccc(F)cc2)o1 (configuration not stated) | inactive
Cc1cc(C(F)(F)F)n2nc(C(=O)O)c(Cl)c2n1 | inactive
O=C1NC(=Nc2ccc(F)cc2)SC1Cc1ccc(F)cc1 (configuration not stated) | inactive
O=C(O)c1ccc(S(=O)(=O)c2ccc([N+](=O)[O-])cc2[N+](=O)[O-])cc1 | inactive
COc1ccc(NC(=O)/C(C#N)=C\c2cc(C)n(-c3ccc(Oc4ccc([N+](=O)[O-])cn4)cc3)c2C)cc1 | inactive
CCCN(CCC)S(=O)(=O)c1cc(Br)cc2c1N(C(=O)CC)CC2 | inactive

Structure (SMILES) | outcome
O=C1CCCC(NCCCCCCNC2=C([N+](=O)[O-])C(=O)CCC2)=C1[N+](=O)[O-] | inactive
CC(NCCO)C(=O)C12CC3CC(CC(C3)C1)C2 (configuration not stated) | inactive
CN(C)S(=O)(=O)N1CCC(CCCC2CCN(S(=O)(=O)N(C)C)CC2)CC1 | inactive
CN1CCN(c2nc(-c3cccnc3)nc3ccccc23)CC1 | inactive
C[C@@H]1NC(=O)[C@H](CCC(N)=O)NC(=O)c2cc([N+](=O)[O-])cc(I)c2NCCC[C@@H](C(N)=O)NC1=O | inactive
O=C(COC(=O)c1cc(=O)[nH]c2ccccc12)Nc1cccc(S(=O)(=O)N2CCOCC2)c1 | inactive
CN(Cc1ccccc1)C(=O)c1cccc(N2C(=O)NC3CC2(C)Oc2ccccc23)c1 (configuration not stated) | inactive
NC(=O)c1ccc(NC(=O)CSc2nc3ccccc3c(=O)n2CCCN2CCOCC2)cc1 | inactive
CCCCCCn1c(SCC(=O)Nc2cc(C)on2)nc2ccccc2c1=O | inactive
Cc1sc(-c2ccccn2)nc1OC(=O)c1cccc(Cl)c1Cl | inactive
CCCS(=O)(=O)N1CCCC(C(=O)NCCCOC(C)C)C1 (configuration not stated) | inactive
CC(C)C(=O)Nc1nnc(Sc2ccc(N(C)C)cc2)s1 | inactive
O=S(=O)(c1ccccc1)N1CCN(S(=O)(=O)N2CCCCC2)CC1 | inactive
COc1cc(C(=O)OCC(=O)N2CCCC2)cc(OC)c1OC | inactive
Cc1ccccc1NC(=O)Cc1nc(COC(=O)Cc2ccccc2F)cs1 | inactive
COc1ccc(S(=O)(=O)NNC(=O)c2sccc2-n2cccc2)cc1 | inactive
COC(=O)CC1Oc2ccccc2N(Cc2ccccc2)C1=O (configuration not stated) | inactive
CCOC(=O)C1(Cc2ccc(OC)cc2)CCN(C(=O)c2cccc3nccnc23)CC1 | inactive
O=C(Nc1cccc(C(F)(F)F)c1)c1cc(S(=O)(=O)N2CCCCC2)ccc1N1CCOCC1 | inactive
O=C(CN1CCN(S(=O)(=O)c2ccc(F)cc2)CC1)Nc1cc(C(F)(F)F)ccc1Cl | inactive
Cc1cccc(Cc2nnc(CCC(=O)N(C)C3CCOC3)o2)c1 (configuration not stated) | inactive
